Results on eight compounds are retold here after PubChem BioAssay (NCATS).

Experiment [1] in a line: HPAF-II 24hr Apoptosis Induction qHTS against the NCATS CANVASS Library (AID 1347356). Also: 0% is about no effect. The method in brief:
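Luminescent caspase-3/7 signal (DEVD substrate, Caspase-Glo) served as read-out, taken 15 min after reagent addition to HPAF-II cells exposed 24 h to compounds.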
On the technique in general: In qHTS, concentration-response curves come from the screen itself.

Experiment [2] is described as follows: HEK293 18hr Apoptosis Induction qHTS against the NCATS CANVASS Library (AID 1347357). Also: 0% is about no effect. Put shortly: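 HEK293 cells (500/well, DMEM + 10% FBS) treated with an 11-point series for 18 h at 37 degrees C. Caspase-3/7 activity read by Caspase-Glo luminescence after 15 min at room temperature.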
A short description of experiment [3]: HEK293 24hr Apoptosis Induction qHTS against the NCATS CANVASS Library (AID 1347359). Also: 0% is about no effect. The method in brief:
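HEK293 cells (500/well, DMEM + 10% FBS) were exposed to compounds in an 11-point series for 24 hours at 37 degrees C, then caspase-3/7 activity was read by Caspase-Glo DEVD luciferase luminescence after 15 min.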

Experiment [4] in a line: HPAF-II 18hr Apoptosis Induction qHTS against the NCATS CANVASS Library (AID 1347360). Also: 0% is about no effect. Put shortly: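 HPAF-II cells at 500/well were exposed for 18 h at 37 C to an 11-point compound series. Caspase-3/7 activity was read by Caspase-Glo luminescence after 15 min at RT.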
The target in experiment [5] is Luciferin 4-monooxygenase (Photinus pyralis) (UniProt P08659). The experiment is described as follows: Firefly luciferase counterscreen qHTS: Assay Interference Panel against the NCATS CANVASS Library (AID 1347363). Also: 0% is about no effect. The method in brief: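 Purified P. pyralis luciferase was added to compounds (11-point series) preincubated 15 min at room temperature with substrate containing 0.013 mM D-luciferin and 0.013 mM ATP; luminescence was read after 5 min.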
Luciferin 4-monooxygenase (Photinus pyralis), sequence (P08659 whole entry, looked up): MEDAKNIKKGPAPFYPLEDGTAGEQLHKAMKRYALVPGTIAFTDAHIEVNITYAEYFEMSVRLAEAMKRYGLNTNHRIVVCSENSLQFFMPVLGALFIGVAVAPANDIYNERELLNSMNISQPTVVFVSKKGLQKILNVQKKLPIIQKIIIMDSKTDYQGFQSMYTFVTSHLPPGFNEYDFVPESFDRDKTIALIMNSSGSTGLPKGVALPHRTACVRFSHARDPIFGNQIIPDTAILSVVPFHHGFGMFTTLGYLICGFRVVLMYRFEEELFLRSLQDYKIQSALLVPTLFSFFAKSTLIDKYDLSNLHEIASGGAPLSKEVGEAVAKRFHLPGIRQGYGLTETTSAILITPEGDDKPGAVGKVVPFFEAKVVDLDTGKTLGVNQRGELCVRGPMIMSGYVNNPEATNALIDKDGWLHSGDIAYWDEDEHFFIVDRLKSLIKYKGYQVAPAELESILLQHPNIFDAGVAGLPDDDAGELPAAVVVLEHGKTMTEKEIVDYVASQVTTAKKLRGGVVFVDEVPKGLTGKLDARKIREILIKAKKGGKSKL
For orientation: A counterscreen serves to expose hits that act by an unwanted route or on another target.

Experiment [6] in a line: qHTS for ATAD5 Agonist screened against the NCATS CANVASS Library (AID 1347367).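 Also: luciferase reporter driven by ATAD5 which rises upon DNA damage; 0% is about no effect.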 Put shortly: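 Luciferase reporter under ATAD5 control, stably integrated in HEK293T cells (2000/well). Compounds (11 points) incubated 16 h at 37C; viability read first by CellTiter-Fluor, then luminescence reporting ATAD5 activation. MMS positive control.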
The nature of experiment [7]: MCF7 Cancer Cell Toxicity qHTS against the NCATS CANVASS Library (AID 1347369). Also: % is scaled to controls: 0 for no effect and ±100 for the full control effect. The method in brief:
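MCF7 cells (500/well) were exposed 72 h at 37 °C to compounds in an 11-point series. Viability was read as ATP content by CellTiterGlo luminescence.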

Experiment [8] has as its target Nuclear receptor subfamily 1 group I member 3 (Homo sapiens) (UniProt Q14994). As to the kind of experiment: qHTS for Constitutive Androstane Receptor (CAR) Antagonist screened against the NCATS CANVASS Library (AID 1347372).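 Also: cells stimulated with 50 nM CITCO agonist so inhibition reflects antagonism; % is scaled to controls: 0 for no effect and ±100 for the full control effect.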 Put shortly: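 HepG2 cells stably carrying hCAR and a CYP2B6-2.2kb luciferase reporter were exposed to compounds plus 50 nM CITCO for 24hr at 37C. CAR activity was read by ONE-Glo luminescence, with viability measured first by CellTiter-Fluor.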

The target is the same in experiment [9]. As to the kind of experiment: qHTS for Constitutive Androstane Receptor (CAR) Agonist screened against the NCATS CANVASS Library (AID 1347373).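 Also: every well also contained 1.5 µM PK11195 alongside the test compound.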 Also: potency is read from the fitted curve at half-maximal effect. Put shortly:
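HepG2-hCAR-CYP2B6 cells, 2500/well, attached 4hr; cpd + PK11195 1.5uM final; 24hr 37C 5% CO2. CellTiter-Fluor viability read, then ONE-Glo luminescence for CAR activation.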

Experiment [10] can be described thus: 10-beta competent E. coli microbial cell viability qHTS against the NCATS CANVASS Library (AID 1347376). Also: 0% is about no effect. The method in brief:
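E. coli 10-beta, 0.2 OD; cpds 11-pt; o/n 37C, 5% CO2; BacTiter-Glo 20 min RT; luminescence (ATP) = viable cells. Daunomycin ctrl.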

Experiment [11] can be described thus: qHTS for H2AX Agonists against the NCATS CANVASS Library (AID 1347378). Also: 0% is about no effect. Put shortly:
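CHO-K1 cells (1000/well, overnight at 37C) exposed to compounds at several concentrations for 3 hr at 37C, 0.76% DMSO final. Lysates read by TR-FRET (phospho-H2AX S139 Eu-cryptate antibody / H2AX-d2 antibody) after 24 hr at room temperature; 665/615 nm ratio.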

A short description of experiment [12]: Inflammasome Signaling qHTS Counterscreen: IL-1-beta AlphaLISA counterscreen against the NCATS CANVASS Library (AID 1347381).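 Also: cell-free check with purified IL-1β in medium and no THP-1 cells; 0% is about no effect.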 The method in brief: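 Cell-free interference check: compounds added to medium spiked with 4 pg purified IL-1β. Anti-IL-1β acceptor beads (6 ug/mL) with 0.6 nM biotinylated antibody added for 1 h at RT, then streptavidin donor beads (24 ug/mL) for 30 min in the dark. AlphaLISA read at 680/615 nm.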

A short description of experiment [13]: Cytotoxicity qHTS for assessment of Hepg2 cells membrane integrity screened against the NCATS CANVASS Library (AID 1347387). Put shortly: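 qHTS, 11-pt conc. series, 0.59 nM - 46 uM final; HepG2 2000 cells/well, overnight attachment; 5 hr compound exposure 37C/5% CO2; CytoTox-ONE, 10 min RT; fluorescence ex560/em590 = LDH from damaged membranes.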
Experiment [14] can be described thus: qHTS to identify inhibitors of the type 1 interferon - major histocompatibility complex class I in skeletal muscle: primary screen against the NCATS Mechanism Interrogation Plate v5.0 (MIPE) Libary (AID 1347411). Also: potency is read from the fitted curve at half-maximal effect; nearly all actives have a fitted effect of over 65% in size. Put shortly:
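Luminescence from HiBiT-tagged endogenous HLA-B*08:01 served as the MHC class I read-out. CRISPR-engineered C25cl48 human myoblasts received 4.0 ng/ml IFN-beta plus compound for 24 hrs, with an 11-point, 1:3 series topping at 46 uM final.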

The nature of experiment [15]: Primary qHTS for inhibitors of nuclear receptor binding SET domain protein 2 (NSD2) in an isogenic RCH-ACV NSD2 p.E1099K mutant (9B) (AID 1645876). Also: potency is read from the fitted curve at half-maximal effect; nearly all actives have a fitted effect of over 70% in size.
Experiment [16] is described as follows: Primary qHTS for inhibitors of nuclear receptor binding SET domain protein 2 (NSD2) in an RCH-ACV wild type WT cells (2C) (AID 1645877). Also: potency is read from the fitted curve at half-maximal effect; nearly all actives have a fitted effect of over 70% in size.
Experiment [17] deals with Glutathione peroxidase 1 (Homo sapiens) (UniProt P07203). As to the kind of experiment: Primary qHTS Assay for Inhibitors of Recombinant Selenoprotein Glutathione Peroxidase 1 (GPX1) (AID 1845191). Also: nearly all actives have a fitted effect of over 65% in size. Also: potency is read from the fitted curve at half-maximal effect. The method in brief:
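Recombinant GPX1 (10 nM final) was preincubated with compound for 30 min at room temperature, then reacted with 1 mM GSH, 0.5 mM CHP, 0.5 mM NADPH and 100 nM glutathione reductase; NADPH fluorescence (340/450 nm) was read at 0 and 15 min.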

The nature of experiment [18]: qHTS drug screen for cell cycle checkpoint inhibitors in PARPi-resistant BRCA-mutant ovarian cancer cell lines. (AID 1963452; calls by dose curve; also: potency is read from the fitted curve at half-maximal effect). The settings on record: PEO1/OlaR viability, CellTiter-Glo luminescence, 96 h; for Z-AUC: stronger effect = lower value. Put shortly: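 PEO1, PEO4 and PEO1/OlaR ovarian cancer cells, 600 per well, exposed 96 h at 37C to a dilution series. Viability read by CellTiter-Glo luminescence, normalized to DMSO and empty wells; activity summarized as Z-AUC.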

Experiment [19] can be described thus: qHTS assay to identify inhibitors of the type 1 interferon - major histocompatibility complex class I in skeletal muscle: Counter screen cell viability and HiBit confirmation (AID 1347412). Also: potency is read from the fitted curve at half-maximal effect. As to activity change, negative = inhibition: % is scaled to controls: 0 for no effect and ±100 for the full control effect. As to all read-outs here: nearly all actives have a fitted effect of over 60% in size. The settings on record: iHSKM muscle cells + IFN-b, HiBiT or CellTiter-Glo, 24 h; for activity change, negative = inhibition: at 45.9 µM (top of the series). Put shortly:
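CRISPR HLA-B*08:01-HiBit immortalized human myoblasts (C25cl48) stimulated with 4 ng/ml IFN-beta and compounds (12-point 1:3, top 46 uM final) for 24 h at 37 C. Duplicate plates read by HiBit lytic luminescence or CellTiter Glo ATP.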

Experiment [20] concerns the target Phospholipid hydroperoxide glutathione peroxidase GPX4 (Homo sapiens) (UniProt P36969). As to the kind of experiment: Primary qHTS Assay for Inhibitors of Recombinant Selenoprotein Glutathione Peroxidase 4 (GPX4) (AID 1845192). Also: nearly all actives have a fitted effect of over 65% in size. Also: potency is read from the fitted curve at half-maximal effect. As to activity change, negative = inhibition: % is scaled to controls: 0 for no effect and ±100 for the full control effect. The settings on record: outcome: dose series up to 50 µM unless noted. The method in brief: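 GR-coupled readout: 100 nM GR, 1 mM GSH, 0.5 mM NADPH; NADPH fluorescence (ex 340/em 450 nm) read at t=0 and after 15 min RT. GPX4 200 nM, preincubated 30 min with compound; substrate 0.5 mM CHP.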

Where [21] appears, read: measured here: PEO1 parental Z-AUC.

Molecules are shown by their SMILES. Records with an inconclusive call do not appear. Active and inactive are the calls of the source. Unless noted, calls follow the shape of the dose curve; as a rule, active = well fitted curve in the direction sought with a large enough effect; inconclusive = small, poorly fitted or top-dose-only effect, or another doubt; inactive = no such curve, though single readings can be large; an effect the other way counts as inactive or inconclusive.

Nuclear receptor subfamily 1 group I member 3 (Homo sapiens), sequence (Q14994 whole entry, looked up): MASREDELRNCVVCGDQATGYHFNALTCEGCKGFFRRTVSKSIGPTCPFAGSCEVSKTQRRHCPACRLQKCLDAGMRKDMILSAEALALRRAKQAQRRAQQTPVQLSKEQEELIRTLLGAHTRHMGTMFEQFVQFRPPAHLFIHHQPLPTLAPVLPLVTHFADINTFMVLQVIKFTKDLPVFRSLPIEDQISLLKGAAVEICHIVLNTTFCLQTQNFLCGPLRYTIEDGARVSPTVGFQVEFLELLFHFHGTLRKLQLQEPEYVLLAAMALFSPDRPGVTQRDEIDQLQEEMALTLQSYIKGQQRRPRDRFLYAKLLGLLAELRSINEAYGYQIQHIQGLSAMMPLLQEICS
Glutathione peroxidase 1 (Homo sapiens), sequence (P07203 whole entry, looked up): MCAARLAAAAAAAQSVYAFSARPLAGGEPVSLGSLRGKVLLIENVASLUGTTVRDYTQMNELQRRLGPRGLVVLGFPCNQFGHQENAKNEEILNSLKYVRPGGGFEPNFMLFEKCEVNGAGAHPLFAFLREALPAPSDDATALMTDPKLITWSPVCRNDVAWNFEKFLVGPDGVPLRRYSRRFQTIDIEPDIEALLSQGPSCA
Phospholipid hydroperoxide glutathione peroxidase GPX4 (Homo sapiens), sequence (P36969 whole entry, looked up): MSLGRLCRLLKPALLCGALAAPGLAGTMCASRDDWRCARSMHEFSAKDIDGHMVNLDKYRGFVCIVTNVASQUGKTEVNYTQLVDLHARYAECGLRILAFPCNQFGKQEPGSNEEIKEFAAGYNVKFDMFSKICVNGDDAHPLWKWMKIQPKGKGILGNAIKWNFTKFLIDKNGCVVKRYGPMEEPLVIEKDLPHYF

`C/C1=C/[C@@H](C)[C@H](O)C/C=C/CC/C=C/C(=O)O[C@@H]1[C@H](C)C(=O)CCCC1CC(=O)NC(=O)C1`: the result in [1], in [10], in [12] and in [13] was inactive. In addition, the Potency entry in [2], in experiment [3], in experiment [4], in experiment [5], in experiment [6] and in experiment [7] was “inactive” throughout. For the same compound, the Potency result in experiment [8], in experiment [9] and in [11] was “inactive” throughout.

In the case of `COc1cc2c(cc1OC)[C@@H](c1ccc3c(c1)OCO3)C(C)[C@@H](C)C2=O` (stereo partly drawn), the compound was called inactive in experiment [1], in experiment [10], in [12] and in experiment [13]. Also, the Potency entry in [2], in [3], in experiment [4], in experiment [5], in [6] and in experiment [7] was “inactive” each time. Besides, the Potency result in experiment [8] and in [11] was “inactive” in each case. For the same compound, the Potency in experiment [9] is 9.33 µM (active).

As to `CC(=O)c1cc2c(o1)C(=O)c1ccccc1C2=O`, the Potency was 0.523 µM (active) in [14]; 1.86 µM (active) in experiment [15]; 1.32 µM (active) in experiment [16]; 1.29 µM (active) in experiment [17]; 0.549 µM (active) in [18]; 0.249 µM (active) in experiment [19] (HiBiT). In addition, the Potency in experiment [19] (Viability) is 0.394 µM (active). Further, the Z-AUC in experiment [18] (setting [21]) was -1.52; in experiment [18] (measured here: PEO4 Z-AUC), -1.88.

Take `C=C1C(=O)O[C@H]2C[C@H](C)C(/C=C/C(C)=O)=CC[C@H]12`: the Potency in experiment [14] is 6.58 µM (active); in experiment [15], 1.48 µM (active); in experiment [16], 1.32 µM (active); in [19] (HiBiT), 3.13 µM (active). Further, in [20], the Potency result is “inactive”. In addition, the Z-AUC was 0.205 (inactive) in experiment [18], -0.357 in experiment [18] (setting [21]) and -0.273 in [18] (measured here: PEO4 Z-AUC). In addition, in experiment [19] (Viability), the activity change, negative = inhibition is 64.7% (inactive).

`NC(=O)/C(=C/n1cnc(-c2cc(C(F)(F)F)cc(C(F)(F)F)c2)n1)c1cncnc1`: the Potency in experiment [14] is 3.3 µM (active); in [15], 0.417 µM (active); in experiment [16] it was 0.235 µM (active); in [19] (HiBiT), 1.57 µM (active). In addition, the Potency entry in [17] and in experiment [20] was “inactive” each time. The Z-AUC in [18] was -0.773 (inactive); in experiment [18] (setting [21]), -2.06; in experiment [18] (measured here: PEO4 Z-AUC), -1.68.

Consider `CN1CCN(c2ccc3nc(-c4cc(C(C)(C)C)c(OCCCC(=O)NCCCN=[N+]=[N-])c(C(C)(C)C)c4)[nH]c3c2)CC1`, for which the Potency in experiment [14] is 13.1 µM (active); in experiment [15], 7.42 µM (active); in experiment [16] it was 6.61 µM (active); in experiment [19] (Viability) it was 24.9 µM (active). The Potency entry in [17] is “inactive”. Further, the Z-AUC in [18] was 0.842 (inactive); in [18] (setting [21]) it was 0.24; in experiment [18] (measured here: PEO4 Z-AUC), 0.156.

Turning to `C[C@H]1CNC(=O)c2cnn3ccc(nc23)N[C@H](C)c2cc(F)ccc2O1`, the Potency in experiment [14] was 1.17 µM (active); in [15], 1.48 µM (active); in experiment [16] it was 1.18 µM (active); in experiment [18], 1.55 µM (active); in experiment [19] (HiBiT) it was 4.43 µM (active). Also, the Potency entry in [20] is “inactive”. The Z-AUC is -2.09 in experiment [18] (setting [21]) and -2.06 in [18] (measured here: PEO4 Z-AUC).

`CC(=O)c1ccc2c(c1)c1cc(C(C)=O)ccc1n2CCNC(C)C`: the Potency in experiment [14] was 1.47 µM (active); in experiment [15], 0.742 µM (active); in experiment [16] it was 0.662 µM (active); in experiment [20], 16.1 µM (active); in [18] it was 1.55 µM (active); in experiment [19] (HiBiT), 1.11 µM (active). In addition, the Z-AUC in [18] (setting [21]) was -1.63; in experiment [18] (measured here: PEO4 Z-AUC) it was -1.42. The activity change, negative = inhibition in experiment [19] (Viability) was -5.98% (inactive).
